Laboratory results as given in PubChem BioAssay (NCATS).
Records with an inconclusive call do not appear. Where a call stands in place of a potency, no number is given. Where a structure was tested more than once in an assay, its records may differ in their call. Values without a mark were called inactive. Activity calls are given as the source filed them. Calls follow the shape of the dose curve; as a rule, active = well fitted curve in the direction sought with a large enough effect; inconclusive = small, poorly fitted or top-dose-only effect, or another doubt; inactive = no such curve, though single readings can be large; an effect the other way counts as inactive or inconclusive. Where a SMILES comes first, the peptide text is derived from it. Bridges are numbered along the chain shown (N, C = ends). [ ]: non-standard residue; d: D form. NMeY = CN[CH](Cc1ccc(O)cc1)C(=O)O

Experiments:
HEK293 = assay: Cytotoxic Profiling of Annotated Libraries Using Quantitative High-Throughput Screening (AID 1296008); conditions: Five cell lines viability, CellTiter-Glo ATP luminescence, 48-72 h; max response: stronger effect = lower value; also: nearly all actives have a fitted effect of over 60% in size; also: potency is read from the fitted curve at half-maximal effect
In short: (§1)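 Cytotoxicity was measured as CellTiter-Glo ATP luminescence, read after 10 min at room temperature. Compound treatment of the cells lasted 48 or 72 hr at 37 degrees Celsius in a qHTS format.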

HaCat [1] = assay: as above; conditions: Five cell lines viability, CellTiter-Glo ATP luminescence, 48-72 h; max response: stronger effect = lower value
In short: as §1

KB-3-1 = assay: as above; conditions: Five cell lines viability, CellTiter-Glo ATP luminescence, 48-72 h; max response: stronger effect = lower value
In short: as §1

NIH3T3 [2] = assay: as above; conditions: Five cell lines viability, CellTiter-Glo ATP luminescence, 48-72 h; max response: stronger effect = lower value
In short: as §1

HACAT [3] = assay: qHTS assay to identify novel small-molecules to repurpose for Merkel cell carcinoma treatment (AID 1296009); conditions: MCC and control cell lines, CellTiter-Glo viability, 72 h; series mostly up to 44.8 µM; also: nearly all actives have a fitted effect of over 60% in size
In short: (§2)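 Cell viability, measured as CellTiter-Glo luminescence, was normalized between DMSO and no-cell wells. The cells had been exposed to 8- or 11-point compound dilutions for 72 hr at 37 degree celsius.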

C33A = assay: Primary qHTS to identify gynecologic anti-cancer compounds using libraries of approved drugs and bioactive compounds (AID 1345084); conditions: Gynecologic cancer cell panel viability, ATPlite luminescence, 48 h; series mostly up to 57.5 µM; also: nearly all actives have a fitted effect of over 55% in size; also: potency is read from the fitted curve at half-maximal effect
In short: (§3)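 Cytotoxicity screen measuring ATP content by luciferase luminescence. Each compound is applied at five concentrations for 48 h at 37 C with 5% CO2.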

CAOV3 = assay: as above; conditions: Gynecologic cancer cell panel viability, ATPlite luminescence, 48 h; series mostly up to 57.5 µM
In short: as §3

CASKI = assay: as above; conditions: Gynecologic cancer cell panel viability, ATPlite luminescence, 48 h; series mostly up to 57.5 µM
In short: as §3

Es-2 = assay: as above; conditions: Gynecologic cancer cell panel viability, ATPlite luminescence, 48 h; series mostly up to 57.5 µM
In short: as §3

HeLa = assay: as above; conditions: Gynecologic cancer cell panel viability, ATPlite luminescence, 48 h; series mostly up to 57.5 µM
In short: as §3

Hek293T [4] = assay: as above; conditions: Gynecologic cancer cell panel viability, ATPlite luminescence, 48 h, control line for the selectivity index; series mostly up to 57.5 µM
In short: as §3

JEG-3 = assay: as above; conditions: Gynecologic cancer cell panel viability, ATPlite luminescence, 48 h; series mostly up to 57.5 µM
In short: as §3

NIH3T3 [5] = assay: qHTS assay to identify novel small-molecules to repurpose for Merkel cell carcinoma treatment (AID 1296009); conditions: MCC and control cell lines, CellTiter-Glo viability, 72 h; at 44.8 µM (top of the series) unless noted; also: nearly all actives have a fitted effect of over 60% in size
In short: as §2

HEK293T [6] = assay: as above; conditions: MCC and control cell lines, CellTiter-Glo viability, 72 h; at 44.8 µM (top of the series) unless noted
In short: as §2

SMILES: Cc1cc(C(=O)Nc2cccc(C(=O)Nc3cccc(C(F)(F)F)c3)c2)on1
- max response (HEK293): 2.99%
- outcome (HaCat [1]): inactive
- max response (KB-3-1): -0.787%
- max response (NIH3T3 [2]): -17%
- Potency (HACAT [3]): inactive
- Potency (C33A): inactive
- Potency (CAOV3): inactive
- Potency (CASKI): inactive
- Potency (Es-2): inactive
- Potency (HeLa): inactive
- Potency (Hek293T [4]): inactive
- Potency (JEG-3): inactive

SMILES: CC(=O)O[C@H]1CC[C@@]2(C)C(CC[C@@H](C)[C@]23Cc2c(O)cc4c(c2O3)CN([C@@H](CCC(=O)O)C(=O)O)C4=O)C1(C)C (some centres undefined)
- max response (HEK293): -7.36%
- outcome (HaCat [1]): inactive
- outcome (KB-3-1): inactive
- max response (NIH3T3 [2]): 2.49%
- Potency (HACAT [3]): inactive
- Potency (C33A): inactive
- Potency (CAOV3): inactive
- Potency (CASKI): inactive
- Potency (Es-2): inactive
- Potency (HeLa): inactive
- Potency (Hek293T [4]): inactive
- Potency (JEG-3): inactive

SMILES: Oc1ccc2nc(CN3CCC(Cc4ccccc4F)CC3)[nH]c2c1
- max response (HEK293): -10.9%
- outcome (HaCat [1]): inactive
- max response (KB-3-1): -7.21%
- max response (NIH3T3 [2]): -12%
- Potency (HACAT [3]): inactive
- Potency (C33A): inactive
- Potency (CAOV3): inactive
- Potency (CASKI): inactive
- Potency (Es-2): inactive
- Potency (HeLa): inactive
- Potency (Hek293T [4]): inactive
- Potency (JEG-3): inactive

SMILES: CC1(C)CCC(C)(C)c2cc(C3(c4ccc(C(=O)O)cc4)OCCO3)ccc21
- max response (HEK293): -82.5%
- outcome (HaCat [1]): inactive
- max response (KB-3-1): 9.31%
- max response (NIH3T3 [2]): -24.2%
- Potency (HACAT [3]): inactive
- Potency (C33A): inactive
- Potency (CAOV3): inactive
- Potency (CASKI): inactive
- Potency (Es-2): inactive
- Potency (HeLa): inactive
- Potency (Hek293T [4]): inactive
- Potency (JEG-3): inactive

SMILES: C/C=C/C=C/C(O)=C1\C(=O)[C@]2(C)C3C(C(=O)CC/C=C/C)=C(O)C4(C)C1[C@]1(C)O[C@@]4(O)[C@@]3(C)O[C@@]12O
- max response (HEK293): -0.736%
- outcome (HaCat [1]): inactive
- max response (KB-3-1): 8.54%
- max response (NIH3T3 [2]): 1.07%
- Potency (HACAT [3]): inactive
- Potency (C33A): inactive
- Potency (CAOV3): inactive
- Potency (CASKI): inactive
- Potency (Es-2): inactive
- Potency (HeLa): inactive
- Potency (Hek293T [4]): inactive
- Potency (JEG-3): inactive

SMILES: Cc1ccc(S(=O)(=O)n2ccc(-c3c(-c4ccc(Cl)cc4)noc3C)n2)cc1
- Potency (HEK293): 4.11 µM (active)
- outcome (HaCat [1]): inactive
- max response (KB-3-1): -24.7%
- max response (NIH3T3 [2]): -14.9%
- Potency (HACAT [3]): inactive
- Potency (C33A): 8.91 µM (active)
- Potency (CAOV3): inactive
- Potency (CASKI): inactive
- Potency (Es-2): inactive
- Potency (HeLa): inactive
- Potency (Hek293T [4]): inactive

SMILES: COC(=O)C1=CO[C@@H](O[C@@H]2O[C@H](CO)[C@@H](O)[C@H](O)[C@H]2O)[C@@H]2C(COC(C)=O)=C[C@H](O)[C@H]12
- max response (HEK293): -2.65%
- outcome (HaCat [1]): inactive
- outcome (KB-3-1): inactive
- outcome (NIH3T3 [2]): inactive
- Potency (HACAT [3]): inactive
- outcome (NIH3T3 [5]): inactive [at 17.4 µM]
- Potency (C33A): inactive
- Potency (CAOV3): inactive
- Potency (CASKI): inactive
- Potency (Es-2): inactive
- Potency (HeLa): inactive
- Potency (Hek293T [4]): inactive
- Potency (JEG-3): inactive

SMILES: O=C(O)Cc1cn(C2OCC(O)C(O)C2O[C@@H]2O[C@H](CO)[C@@H](O)[C@H](O)[C@H]2O)c2ccccc12 (some centres undefined)
- max response (HEK293): 0.817%
- outcome (HaCat [1]): inactive
- outcome (KB-3-1): inactive
- max response (NIH3T3 [2]): 2.49%
- Potency (HACAT [3]): inactive
- Potency (C33A): inactive
- Potency (CAOV3): inactive
- Potency (CASKI): inactive
- Potency (Es-2): inactive
- Potency (HeLa): inactive
- Potency (Hek293T [4]): inactive
- Potency (JEG-3): inactive

SMILES: NC(=O)[C@H]1CCS[C@@H]2C[C@]3(CCCN3C(=O)Cc3ccc(NC(=O)COc4ccc(Cl)cc4Cl)cc3)C(=O)N12
- Potency (HEK293): 7.41 µM (active)
- Potency (HaCat [1]): 18.6 µM (active)
- max response (HaCat [1]): -24.7%
- Potency (NIH3T3 [2]): 11.7 µM (active)
- Potency (C33A): inactive
- Potency (CAOV3): inactive
- Potency (Es-2): inactive
- Potency (HeLa): 31.6 µM (active)

SMILES: C=CC(C)(C)c1[nH]c2cc3c(cc2c1CC1NC(=O)C2CCCN2C1=O)C=CC(C)(C)O3 (centres undefined)
- outcome (HEK293): inactive
- outcome (HaCat [1]): inactive
- max response (KB-3-1): 8.42%
- outcome (NIH3T3 [2]): inactive
- Potency (HACAT [3]): inactive
- outcome (HEK293T [6]): inactive [at 17.4 µM]
- outcome (NIH3T3 [5]): inactive [at 17.4 µM]
- Potency (C33A): inactive
- Potency (CAOV3): inactive
- Potency (CASKI): inactive
- Potency (Es-2): inactive
- Potency (HeLa): inactive
- Potency (Hek293T [4]): inactive
- Potency (JEG-3): inactive

SMILES: CC1=CC(=O)[C@]2(O[C@@H]3O[C@@H](C)[C@H](O)[C@@H](O)[C@H]3OC(=O)/C=C/c3ccccc3)C=CO[C@@H](O[C@@H]3O[C@H](CO)[C@@H](O)[C@H](O)[C@H]3O)[C@H]12
- max response (HEK293): -1.41%
- outcome (HaCat [1]): inactive
- max response (KB-3-1): 8.78%
- outcome (NIH3T3 [2]): inactive
- Potency (HACAT [3]): inactive
- outcome (NIH3T3 [5]): inactive [at 17.4 µM]
- Potency (C33A): inactive
- Potency (CAOV3): inactive
- Potency (CASKI): inactive
- Potency (Es-2): inactive
- Potency (HeLa): inactive
- Potency (Hek293T [4]): inactive
- Potency (JEG-3): inactive

SMILES: CCC(C)C1NC(=O)C2CCCN2C(=O)C(NC(C)=O)C(C)OC(=O)C(Cc2ccc(OC)cc2)N(C)C(=O)C2CCCN2C(=O)C(C(C)C)NC1=O (centres undefined) (Ac-TPIVP[NMeY](Me); ester 1-C; configuration not given here)
- max response (HEK293): -18.8%
- outcome (HaCat [1]): inactive
- max response (KB-3-1): -2.69%
- outcome (NIH3T3 [2]): inactive
- Potency (HACAT [3]): inactive
- outcome (NIH3T3 [5]): inactive [at 17.4 µM]
- Potency (C33A): inactive
- Potency (CAOV3): inactive
- Potency (CASKI): inactive
- Potency (Es-2): inactive
- Potency (HeLa): inactive
- Potency (Hek293T [4]): inactive
- Potency (JEG-3): inactive
